Test results published in PubChem BioAssay AID1159580 (chemical genetic matrix, 2015).
Values joined by “and” are separate entries in the source; they are usually repeats but may differ in a detail not shown here. Equal entries are not always repeated. In all, about 5,500 compounds went through this assay and about 2,000 (36%) were called active. Another 18% or so got no clear call; they are omitted. Rule as the data show it: active = normalized growth mostly below about 0.91 (no sharp cut-off); inconclusive = no clear call, values can overlap the other calls; inactive = mostly above about 0.92. Some of the results follow.

Test: chemical genetic growth profiling, strain panel (AID 1159580);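 also: tested at 20 µM; growth read once vehicle control cultures reached saturation at 30 °C; 1 = growth at the plate median or of vehicle wells; lower values mean less growth of the strain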
Settings: S. cerevisiae deletion strains, growth OD

Measured: normalized growth

C/C=C/c1ccc2c(c1)OCO2
inactive: locus YAL013W, strain DEP1, hits give low values 1.01 | locus YAL021C, strain ccr4, hits give low values 1.02 | locus YAL026C, strain drs2, hits give low values 1.02 | locus YAL030W, strain snc1, hits give low values 1.02 | locus YBL061C, strain skt5, hits give low values 1.02 | locus YBR009C, strain hhf1, hits give low values 1.02 | locus YBR021W, strain FUR4, hits give low values 1.02 | locus YBR023C, strain chs3, hits give low values 1.02 | locus YBR171W, strain sec66, hits give low values 1.03 | locus YBR229C, strain ROT2, hits give low values 1.01 | locus YBR231C, strain swc5, hits give low values 1.02 | locus YBR279W, strain paf1, hits give low values 1.02 | locus YCL011C, strain gbp2, hits give low values 1.01 | locus YCL016C, strain dcc1, hits give low values 1.02 | locus YCL029C, strain bik1, hits give low values 1.01 | locus YCL061C, strain MRC1, hits give low values 1 | locus YCL069W, strain vba3, hits give low values 1.02 | locus YCR088W, strain abp1, hits give low values 1.02 | locus YDL005C, strain med2, hits give low values 1.02 | locus YDL035C, strain GPR1, hits give low values 1.02 | locus YDL040C, strain nat1, hits give low values 1.02 | locus YDL074C, strain BRE1, hits give low values 1.07 | locus YDL101C, strain DUN1, hits give low values 1.02 | locus YDL134C, strain PPH21, hits give low values 1 | locus YDL185W, strain tfp1, hits give low values 0.998 | locus YDL192W, strain arf1, hits give low values 1.01 | locus YDR001C, strain nth1, hits give low values 1 | locus YDR069C, strain doa4, hits give low values 1.04 | locus YDR101C, strain arx1, hits give low values 1.04 | locus YDR137W, strain rgp1, hits give low values 0.994 | locus YDR150W, strain NUM1, hits give low values 1.01 | locus YDR159W, strain sac3, hits give low values 1.02 | locus YDR162C, strain NBP2, hits give low values 1 | locus YDR195W, strain ref2 0.988 | locus YDR297W, strain sur2, hits give low values 1.02 | locus YDR318W, strain mcm21, hits give low values 0.991 | locus YDR334W, strain swr1, hits give low values 1.02 | locus YDR335W, strain msn5, hits give low values 1.02 | locus YDR388W, hits give low values 1.01 | locus YDR392W, strain spt3, hits give low values 0.912 | locus YDR502C, strain sam2, hits give low values 1.01 | locus YEL003W, strain gim4, hits give low values 1.02 | locus YEL037C, strain rad23, hits give low values 1.01 | locus YEL061C, strain CIN8 (second series), hits give low values 1.01 | locus YEL061C, strain CIN8, hits give low values 1.01 | locus YER015W, strain faa2, hits give low values 1.01 | locus YER016W, strain bim1, hits give low values 1.02 | locus YER110C, hits give low values 1.01 | locus YER111C, strain swi4, hits give low values 1.01 | locus YER155C, strain BEM2 (second series), hits give low values 0.997 | locus YER155C, strain BEM2, hits give low values 1.01 | locus YER167W, strain BCK2, hits give low values 1.01 | locus YFR010W, strain ubp6, hits give low values 1.02 | locus YGL078C, strain dbp3, hits give low values 1.02 | locus YGL086W, strain mad1, hits give low values 1.05 | locus YGL167C, strain pmr1, hits give low values 1.02 | locus YGL173C, strain kem1, hits give low values 1.02 | locus YGL227W, strain vid30, hits give low values 1.02 | locus YGL240W, strain doc1, hits give low values 1.01 | locus YGL248W, strain PDE1, hits give low values 1.02 | locus YGL253W, strain hxk2, hits give low values 1.02 | locus YGR078C, strain PAC10, hits give low values 1.01 | locus YGR135W, strain pre9, hits give low values 1.01 | locus YGR252W, strain gcn5, hits give low values 0.972 | locus YHR013C, strain ard1, hits give low values 1.09 | locus YHR027C, strain rpn1, hits give low values 1.02 | locus YHR030C, strain SLT2, hits give low values 1.01 and 0.978 | locus YHR079C, strain IRE1 (second series), hits give low values 1 | locus YHR079C, strain IRE1, hits give low values 0.98 | locus YHR094C, strain hxt1, hits give low values 0.994 | locus YHR129C, strain ARP1, hits give low values 1.01 | locus YHR142W, strain chs7, hits give low values 1.03 | locus YHR200W, strain rpn10, hits give low values 1.01 | locus YIL066C, strain RNR3, hits give low values 1.02 | locus YIL073C, strain SPO22, hits give low values 1.06 | locus YIL125W, strain kgd1, hits give low values 1.01 | locus YIR030C, strain dcg1, hits give low values 0.998 | locus YJL092W, strain hpr5, hits give low values 1.01 | locus YJL095W, strain BCK1 (second series), hits give low values 1.02 | locus YJL095W, strain BCK1, hits give low values 1.02 and 0.98 | locus YJL115W, strain asf1, hits give low values 1.03 | locus YJL129C, strain trk1, hits give low values 1.03 | locus YJL134W, strain LCB3, hits give low values 1.01 | locus YJL154C, strain vps35, hits give low values 1 | locus YJL164C, strain tpk1, hits give low values 1.01 | locus YJL166W, strain qcr8, hits give low values 1.01 | locus YJL168C, strain set2, hits give low values 1.01 | locus YJL187C, strain SWE1 (second series), hits give low values 1.03 | locus YJL187C, strain SWE1, hits give low values 1.01 | locus YJR043C, strain POL32, hits give low values 1.02 | locus YJR066W, strain TOR1, hits give low values 0.948
